This is one part of a sample in which hits are shown more often than they occur.
Artemis inh = Artemis endonuclease inhibitors, primary screen, biochemical, fluorescence intensity, FAM/BHQ-1 hairpin substrate | Protein artemis (Homo sapiens), Q96SD1 | recombinant Artemis, quenched FAM hairpin cleavage fluorescence | inhibition, % at 10 µM | 30,000 compounds, 0.78% hits | AID 686954, 2013;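 active = at 10 µM dose, at least 30% inhibition, measured as corrected fluorescence normalized to stimulator and neutral control wells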
Target sequence (Q96SD1 whole entry, looked up): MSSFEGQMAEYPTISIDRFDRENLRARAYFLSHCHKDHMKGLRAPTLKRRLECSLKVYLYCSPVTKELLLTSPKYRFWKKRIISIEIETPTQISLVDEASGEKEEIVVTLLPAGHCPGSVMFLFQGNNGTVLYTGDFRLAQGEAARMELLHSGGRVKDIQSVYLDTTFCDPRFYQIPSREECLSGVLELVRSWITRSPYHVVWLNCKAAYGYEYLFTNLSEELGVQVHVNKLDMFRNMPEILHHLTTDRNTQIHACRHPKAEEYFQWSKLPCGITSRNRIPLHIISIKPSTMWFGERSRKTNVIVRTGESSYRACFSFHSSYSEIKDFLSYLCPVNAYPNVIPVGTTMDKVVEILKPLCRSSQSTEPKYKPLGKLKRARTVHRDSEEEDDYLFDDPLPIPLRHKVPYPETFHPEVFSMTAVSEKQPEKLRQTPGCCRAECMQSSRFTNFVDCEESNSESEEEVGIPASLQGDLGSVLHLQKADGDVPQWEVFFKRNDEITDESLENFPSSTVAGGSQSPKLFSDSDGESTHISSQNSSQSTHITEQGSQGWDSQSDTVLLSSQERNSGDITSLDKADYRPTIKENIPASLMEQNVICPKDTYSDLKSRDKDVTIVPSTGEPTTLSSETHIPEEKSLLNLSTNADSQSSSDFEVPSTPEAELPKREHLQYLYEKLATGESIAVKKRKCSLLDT
* marks the source's active call; other numbers are inactive results.

Screening O=C1c2ccccc2C(=O)c2c1cccc2N1CCOCC1 returned Artemis inh 3.9.
For c1ccc(-c2c(-c3ccccc3)n(Cc3ccco3)c3ncnc(NCCCn4ccnc4)c23)cc1 the results were Artemis inh 44.1*.
For Cc1ccc(C(=O)CCC(=O)Nc2cccc(C(F)(F)F)c2)cc1 the results were Artemis inh 1.7.
Screening Cn1c(=O)c(NCCc2ccccc2)c2c3c(cccc31)C(=O)c1ccccc1-2 returned Artemis inh -53.0.
O=C(Nc1cccc2nsnc12)C1CC(=O)N(c2ccccc2)C1 (configuration not stated) was read as Artemis inh 7.0.
O=C(NCCO)c1ccc2nc(-c3ccco3)c(-c3ccco3)nc2c1 was read as Artemis inh 37.8*.
For Cc1ccc(CO/N=C\Cc2snc(Sc3ncc(C(F)(F)F)cc3Cl)c2C#N)cc1 the results were Artemis inh 3.1.
CC1Cc2ccccc2N1C(=O)CSc1nnc2c(n1)[nH]c1ccccc12 (configuration not stated) was read as Artemis inh 35.5*.
`Cc1[nH]n(-c2ccccc2)c(=O)c1C(C[N+](=O)[O-])c1ccc(Br)cc1` (configuration not stated) gave Artemis inh 34.4*.
For O=[N+]([O-])c1ccc(/C=N/Nc2nc(-c3ccccc3)c3cc(Br)ccc3n2)o1 the results were Artemis inh 57.5*.
For Cc1ccc(C)c(S(=O)(=O)NC(C)C(=O)Nc2ccc(-c3nc4ccccc4s3)cc2)c1 (configuration not stated) the results were Artemis inh 2.6.
COc1ccc(CSc2nnc(Cc3sc(-c4ccccc4)nc3-c3ccccc3)o2)cc1 was read as Artemis inh 3.4.
CC1C/C(=N/O)C(C)CN1 (configuration not stated) was read as Artemis inh -4.7.
`CCOC(=O)C(CC)(CC)/C(C)=N/NC(=O)CC#N` gave Artemis inh 4.2.
For O=C(NNC(=O)c1ccc([N+](=O)[O-])o1)c1ccccc1 the results were Artemis inh 0.2.
Cc1cccc(NC(=O)c2ccc3ccccc3n2)c1C was read as Artemis inh -2.4.
`COc1ccc(C(=O)N2c3ccccc3C(=O)OC2c2ccc3c(c2)OCO3)cc1` (configuration not stated) gave Artemis inh -7.6.
`CNc1nc(-c2c[nH]c3ccccc23)cs1` gave Artemis inh 38.4*.
`CCc1nnc(NC(=O)c2nc3nc(C)cc(C)n3n2)s1` gave Artemis inh -4.2.
O=[N+]([O-])c1cccc(-c2ccc(/C=N/NC(=S)Nc3ccccc3)o2)c1 was read as Artemis inh 16.2.
`Fc1ccc(Cn2nnnc2CN2CCc3ccccc3C2)cc1` gave Artemis inh -6.8.
`NC(=O)c1cc2cc(Br)ccc2oc1=NCc1ccccc1` gave Artemis inh 0.9.
`COC(=O)c1cnn(-c2nc3c(C)cccc3s2)c1C` gave Artemis inh 2.7.
Screening Cc1ccc(-c2cc(C(=O)NCc3ccccn3)c3ccccc3n2)cc1C returned Artemis inh 13.8.
`N#Cc1c(-c2ccccc2)nc2n(-c3ccccc3)nc(C(=O)Nc3ccccc3)n2c1=O` gave Artemis inh 10.1.
CCSc1nnc(NC(=O)COc2ccc3ccccc3c2)s1 was read as Artemis inh 0.1.
O=[N+]([O-])c1cc(/C=N/N2CCN(C3c4ccccc4-c4ccccc43)CC2)ccc1Cl was read as Artemis inh -0.1.
`CSc1nsc(SCC(=O)N2CCN(c3ccccc3)CC2)n1` gave Artemis inh 0.0.
Oc1c(C(Nc2ccccn2)c2ccccn2)ccc2cccnc12 (configuration not stated) was read as Artemis inh 38.3*.
Screening Cc1cc(NS(=O)(=O)c2ccc(NC(NC(=O)C(C(F)(F)F)C(F)(F)F)(C(F)(F)F)C(F)(F)F)cc2)no1 returned Artemis inh -3.1.
CCCOC(=O)/C(=C\c1ccc([N+](=O)[O-])o1)NC(=O)c1ccccc1 was read as Artemis inh 4.7.
Screening COc1cc(/C=N/NC(=O)c2cnn3c(C)cc(-c4ccccc4)nc23)ccc1O returned Artemis inh 9.9.
O=C(NC1CCCCCCC1)NC1CCCCC1 was read as Artemis inh -3.5.
Screening CCN(CC)CCn1c2ccccc2c2cnc(N)c(C#N)c21 returned Artemis inh 0.5.
CCC(c1nnnn1Cc1ccco1)N(CCc1ccccc1)Cc1cc2cc(C)ccc2[nH]c1=O (configuration not stated) was read as Artemis inh 14.4.
`Cc1noc(NC(=O)c2ccccc2)c1C#N` gave Artemis inh 1.8.
For CCOC(=O)c1cc(C#N)c(Oc2ccccc2OC)nc1-c1ccccc1 the results were Artemis inh 5.7.
Screening O=C(NC(C(=O)N/N=C/c1c2ccccc2cc2ccccc12)c1n[nH]c(=O)c2ccccc12)c1ccccc1 (configuration not stated) returned Artemis inh 43.9*.
`COc1ccccc1-n1c(C)cc(C=O)c1C` gave Artemis inh -2.6.

Assay outcomes from PubChem BioAssay.
